Results filed as inconclusive are left out. Entries that show only a call come without a potency. Values without a mark were called inactive. Active and inactive are the calls of the source. Calls follow the shape of the dose curve; as a rule, active = well fitted cell-killing curve with a large enough effect in the repeat runs (not every such curve was filed as active); inconclusive = weak or mixed curves, or effect the other way; inactive = no such curve, though single readings can be large or run the other way.

The experiment in a line: qHTS assay to identify small molecule antagonists of the estrogen related receptor signaling pathway with the pleiotropic PPARgamma coactivator (PGC) from Tox21 10K library - cell viability counter screen (AID 1224840). Also: nearly all actives have a fitted effect of over 40% in size. The conditions noted are these: PGC/ERR reporter cells viability, CellTiter-Fluor, 17.5 h; series mostly up to 92.4 µM; viability change, negative = cytotoxic: at the top concentration. An excerpt: National Center for Advancing Translational Sciences [NCATS]
NIH Chemical Genomics Center [NCGC]
U.S. Environmental Protection Agency [EPA]
National Institutes of Environmental Health Sciences [NIEHS]
National Toxicology Program [NTP]
U.S. Food and Drug Administration [FDA]
Estrogen related receptors (ERRs), the first orphan nuclear receptors discovered, play an important role in the control of cellular energy metabolism. ERRs are required for high-energy production in response to the environmental challenges. The pleiotropic PPARgamma coactivator (PGC) is a major partner of ERR and a key regulator in energy homeostasis. Together they have been implicated in the etiology of metabolic disorders such as Type 2 diabetes and metabolic syndrome. ERR-alpha was also identified as an adverse marker for breast cancer progression; ERR-alpha-positive tumors have a poor prognosis. To screen and to identify environmental compounds that perturb the ERR and PGC/ERR signaling pathways could provide valuable information for potential therapeutic or preventive measures in the treatment of metabolic disease. To differentiate true PGC/ERR antagonists or agonist from cytotoxic substances, the assay is multiplexed with cell viability assay.
Tox21 Assay Protocol Summary:
The PGC/ERR cells were dispensed at 2,000 cells/5 ul/well in 1536-well white plates using a Multidrop dispenser. After the assay plates were incubated at a 37 C/5% CO2 incubator for 6 hours, 23 nL of compounds dissolved in DMSO, positive and negative controls or DMSO only was transferred to the assay plate by a pin tool. The plates were incubated at 37 C for 17.5 hours. 1 ul/well of CellTiter-Fluor reagent was added into the assay plates using a Flying Reagent Dispenser. After 30-minute incubation at 37 C/5% CO2, the fluorescence intensity in the plates was measured using a ViewLux plate reader.
Background: In qHTS, concentration-response curves come from the screen itself.
As to `CNCC(O)c1ccc(O)cc1` (stereo not given), the Potency entry was “inactive”.
For `Cc1ccc(N)cc1`, the Potency result was “inactive”.
On the same count and under the same terms, for `CCSC(=O)N1CCCCCC1` the value was “inactive”; for `C=CC(=O)OCCCCCC(C)C`, “inactive”.
As for `O=C(O)CCCc1ccc(N(CCCl)CCCl)cc1`, the Potency entry is “inactive”.
Turning to `O=[N+]([O-])c1cc([As](=O)(O)O)ccc1O`, the Potency result was “inactive”.
The same measure, in the same setting: for `CCOP(=S)(OCC)Oc1ccc([N+](=O)[O-])cc1` the value was “inactive”; for `CC(=O)C1CCOC1=O` (stereo not given), “inactive”.
As for `ClC(Cl)c1ccccc1`, the Potency entry is “inactive”.
For `C/C=C/c1ccc2c(c1)OCO2`, the Potency entry was “inactive”.
As to `CNC(=O)O/N=C/C(C)(C)SC`, the Potency result is “inactive”.
Consider `COc1nc(NC(C)C)nc(NC(C)C)n1`, for which the Potency result is “inactive”.
Regarding `CN(C)C(=O)C(c1ccccc1)c1ccccc1`, the Potency entry was “inactive”.
With `OCCCCO`, the Potency entry was “inactive”.
For the compound `Cc1ccc(O)c(C)c1`, the Potency entry is “inactive”.
Take `Nc1ncc([N+](=O)[O-])s1`: the “viability change, negative = cytotoxic” value is 1.01%.
Turning to `Cc1cccc(C)c1N`, the Potency entry was “inactive”.
Same read-out and setting: for `COC(=O)Nc1cccc(OC(=O)Nc2cccc(C)c2)c1` the value was “inactive”.
Same read-out and setting: for `c1ccc2c(c1)CCCC2` the value was “inactive”; for `Nc1cc(Cl)cc(Cl)c1`, “inactive”; for `OCc1ccco1`, “inactive”.
For `Cc1cccc(N)c1`, the Potency entry was “inactive”.
The same measure, in the same setting: the same measure for `NNc1ccccc1`: “inactive”; for `Cl[C@H]1OCCO[C@@H]1Cl`: “inactive”.
`CN(C)C(=O)Cl`: the Potency entry is “inactive”.
In the case of `CCCCCCCCCCCCCCCCCC(=O)O`, the Potency entry was “inactive”.
Still for that read-out and setting: the same measure for `O=[N+]([O-])c1ccc(Cl)cc1`: “inactive”.
As to `Clc1cnc(Oc2ccc(Oc3ncc(Cl)cc3Cl)cc2)c(Cl)c1`, the Potency entry is “inactive”.
Still for that read-out and setting: the same measure for `Sc1ccccc1`: “inactive”; for `Cc1cc(Cl)ccc1OC(C)C(=O)O` (stereo not given): “inactive”.
Consider `O=P1(NCCCl)OCCCN1CCCl` (stereo not given), for which the Potency result was “inactive”.
For `Nc1cccc(Cl)c1`, the Potency entry is “inactive”.
As for `C[C@H]1C(=O)O[C@@H]2CCN3CC=C(COC(=O)[C@](C)(O)[C@]1(C)O)[C@H]23`, the Potency result is “inactive”.
The same measure, in the same setting: for `Cc1ccc(N=C=O)cc1N=C=O` the value was “inactive”.
Same read-out and setting: the same measure for `O=C(O)Cc1ccccc1`: “inactive”; for `CN(C)CCC#N`: “inactive”; for `O=C(O)C(Br)Br`: “inactive”.
Still for that read-out and setting: for `CNC(=O)O/N=C/C(C)(C)S(C)(=O)=O` the value was “inactive”; for `CSc1nnc(C(C)(C)C)c(=O)n1N`, “inactive”.
In the case of `CN(C)NC(=O)CCC(=O)O`, the Potency result was “inactive”.

Source of the values: PubChem BioAssay (Tox21).
